Compounds without any hit were thinned out: in the full panel of roughly 83,000, 20% have a hit.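 Cell lines were cultured in 96-well plates, exposed to a single compound concentration, and assessed for percent growth 48 hours later.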 Active and inactive are the calls of the source. Rule for the calls: active = growth percent below 10; inactive = the rest.
How the values were obtained:
Assay in all cases: NCI-60 one-dose screen, 48 h (100 = growth as untreated, 0 = no growth, -100 = all killed)
RPMI-8226 leukemia = conditions: 10 µM unless noted
OVCAR-8 ovarian = conditions: 10 µM unless noted
OVCAR-5 ovarian = conditions: 10 µM unless noted
OVCAR-4 ovarian = conditions: 10 µM unless noted
OVCAR-3 ovarian = conditions: 10 µM unless noted
HS 578T breast = conditions: 10 µM unless noted
NCI/ADR-RES ovarian = conditions: 10 µM unless noted
T-47D breast = conditions: 10 µM unless noted
BT-549 breast = conditions: 10 µM unless noted
MDA-MB-435 melanoma = conditions: 10 µM unless noted
SW-620 colon = conditions: 10 µM unless noted
MCF7 breast = conditions: 10 µM
HCT-116 colon = conditions: 10 µM unless noted
HCC-2998 colon = conditions: 10 µM unless noted
KM12 colon = conditions: 10 µM unless noted
IGROV1 ovarian = conditions: 10 µM unless noted
SK-OV-3 ovarian = conditions: 10 µM unless noted

Measured: growth

CNC(=O)c1cc(Oc2ccc(CC(=O)Nc3cc(C(C)(C)C)cn3C)cc2)ccn1
inactive: RPMI-8226 leukemia 53.1% | OVCAR-8 ovarian 65.2% | OVCAR-5 ovarian 116% | OVCAR-4 ovarian 48.9% | OVCAR-3 ovarian 81.6% | HS 578T breast 86.9% | NCI/ADR-RES ovarian 72.4% | T-47D breast 48.9% | BT-549 breast 63.9% | MDA-MB-435 melanoma 66.2% | SW-620 colon 105% | MCF7 breast 50.1% | HCT-116 colon 54.3% | HCC-2998 colon 103% | KM12 colon 86.3%

COc1ccc(/C=C/C(=O)c2ccc(Nc3nc(NCCO)nc(Nc4ccc(Cl)cc4)n3)cc2)cc1
active: RPMI-8226 leukemia 8.06%
inactive: OVCAR-8 ovarian 71.8% | OVCAR-5 ovarian 95.7% | OVCAR-4 ovarian 62.6% | IGROV1 ovarian 98% | OVCAR-3 ovarian 73.1% | HS 578T breast 87.5% | NCI/ADR-RES ovarian 83.2% | BT-549 breast 61.3% | MDA-MB-435 melanoma 65.4% | SW-620 colon 91.1% | MCF7 breast 12.9% | HCT-116 colon 19.8% | HCC-2998 colon 57.2%

Nc1nc(-c2cnccn2)nn1-c1nc2ccccc2s1
inactive: RPMI-8226 leukemia 82% | OVCAR-8 ovarian 99.9% | OVCAR-5 ovarian 104% | OVCAR-4 ovarian 97.7% | OVCAR-3 ovarian 108% | HS 578T breast 99.3% | NCI/ADR-RES ovarian 101% | MDA-MB-435 melanoma 103% | SW-620 colon 105% | MCF7 breast 83.8% | HCT-116 colon 93% | HCC-2998 colon 101% | KM12 colon 101%

O=c1c2cc(F)ccc2sc2c(Nc3ccncc3)nc3ccccc3c12
inactive: IGROV1 ovarian 70.7% | OVCAR-3 ovarian 36.5% | HS 578T breast 75.3% | BT-549 breast 81.5% | HCC-2998 colon 75.9%
active: RPMI-8226 leukemia -31.4% | OVCAR-8 ovarian -18% | OVCAR-5 ovarian -2.06% | OVCAR-4 ovarian -67.5% | NCI/ADR-RES ovarian -9.24% | MDA-MB-435 melanoma -62.1% | SW-620 colon -74.6% | MCF7 breast -77.9% | HCT-116 colon -48.9% | KM12 colon 1.24%

COc1cccc2c(=O)c3c(sc12)c(NCCCNCCO)nc1ccccc13
inactive: RPMI-8226 leukemia 29.1% | OVCAR-8 ovarian 49.8% | OVCAR-5 ovarian 77.8% | OVCAR-4 ovarian 42.4% | OVCAR-3 ovarian 54.6% | HS 578T breast 35.9% | NCI/ADR-RES ovarian 60.6% | T-47D breast 72.1% | BT-549 breast 84.8% | MDA-MB-435 melanoma 15% | HCT-116 colon 31.5% | HCC-2998 colon 37.9% | KM12 colon 31.3%
active: SW-620 colon -73.9% | MCF7 breast -13.6%

O=C(Nc1ccsc1C(=O)NC1CCCCC1)c1ccc(F)cc1
inactive: RPMI-8226 leukemia 70% | OVCAR-8 ovarian 102% | OVCAR-5 ovarian 98.3% | SK-OV-3 ovarian 101% | IGROV1 ovarian 90.7% | OVCAR-3 ovarian 111% | HS 578T breast 105% | NCI/ADR-RES ovarian 96.5% | T-47D breast 102% | BT-549 breast 113% | MDA-MB-435 melanoma 110% | SW-620 colon 92.5% | MCF7 breast 90.6% | HCT-116 colon 76% | HCC-2998 colon 97% | KM12 colon 107%

CC(C)Cn1c2c(c(=S)[nH]c1=O)CCC2
inactive: RPMI-8226 leukemia 99.2% | OVCAR-8 ovarian 101% | OVCAR-5 ovarian 99.5% | OVCAR-4 ovarian 101% | OVCAR-3 ovarian 111% | HS 578T breast 102% | NCI/ADR-RES ovarian 106% | T-47D breast 111% | BT-549 breast 108% | MDA-MB-435 melanoma 98.9% | SW-620 colon 93.6% | MCF7 breast 109% | HCT-116 colon 105% | HCC-2998 colon 123% | KM12 colon 105%

OCCNc1nc(Nc2ccc(C3=NN(c4cc(Cl)cc(Cl)c4)C(c4ccc(C(F)(F)F)cc4)C3)cc2)nc(N2CCOCC2)n1 (stereo not drawn)
inactive: RPMI-8226 leukemia 71.7% | OVCAR-8 ovarian 68.1% | OVCAR-5 ovarian 95.3% | OVCAR-4 ovarian 64% | IGROV1 ovarian 93% | OVCAR-3 ovarian 86.1% | HS 578T breast 62.8% | NCI/ADR-RES ovarian 68.3% | T-47D breast 64.1% | MDA-MB-435 melanoma 66.5% | SW-620 colon 94% | MCF7 breast 30.1% | HCT-116 colon 66.8% | HCC-2998 colon 76.3% | KM12 colon 68.6%

c1ccc(-c2ccc(-c3nc4ccccc4[nH]3)cc2)cc1
inactive: RPMI-8226 leukemia 51.2% | OVCAR-8 ovarian 89.4% | OVCAR-5 ovarian 106% | SK-OV-3 ovarian 89.3% | IGROV1 ovarian 75.1% | OVCAR-3 ovarian 86.2% | HS 578T breast 94.5% | NCI/ADR-RES ovarian 86.7% | T-47D breast 86.6% | BT-549 breast 94.2% | MDA-MB-435 melanoma 82.4% | SW-620 colon 101% | MCF7 breast 76.3% | HCT-116 colon 74.1% | HCC-2998 colon 88.3% | KM12 colon 84.6%

c1ccc2cc3c(Nc4ccc(N5CCOCC5)cc4)ccnc3cc2c1
inactive: RPMI-8226 leukemia 60.1% | OVCAR-8 ovarian 94.3% | OVCAR-5 ovarian 97% | SK-OV-3 ovarian 107% | IGROV1 ovarian 89.5% | OVCAR-3 ovarian 96% | HS 578T breast 103% | NCI/ADR-RES ovarian 91.1% | T-47D breast 95.5% | BT-549 breast 99.3% | MDA-MB-435 melanoma 95.6% | SW-620 colon 101% | MCF7 breast 84% | HCT-116 colon 90.2% | HCC-2998 colon 109% | KM12 colon 102%

COc1cc(NC(=O)CCSc2nc3ccccc3c(=O)n2CCc2ccccn2)cc(OC)c1OC
inactive: RPMI-8226 leukemia 79% | OVCAR-5 ovarian 89.4% | OVCAR-4 ovarian 46.6% | SK-OV-3 ovarian 78.9% | IGROV1 ovarian 99.8% | OVCAR-3 ovarian 110% | HS 578T breast 89.2% | NCI/ADR-RES ovarian 89.4% | T-47D breast 69.7% | BT-549 breast 73.4% | MDA-MB-435 melanoma 101% | SW-620 colon 101% | MCF7 breast 62.4% | HCT-116 colon 85.5% | HCC-2998 colon 97.5% | KM12 colon 99.8%

COc1ccc(C2C3=C(COC3=O)N(CCO)c3cc4c(cc32)CCC4)cc1OC (stereo not drawn)
inactive: RPMI-8226 leukemia 33.4% | OVCAR-5 ovarian 57.3% | OVCAR-4 ovarian 28.3% | SK-OV-3 ovarian 24.8% | IGROV1 ovarian 24.2% | HS 578T breast 21.1% | NCI/ADR-RES ovarian 31.3% | BT-549 breast 29.2% | SW-620 colon 14.7% | HCT-116 colon 14.3%
active: OVCAR-3 ovarian -18.6% | MDA-MB-435 melanoma -45.6% | HCC-2998 colon -0.413% | KM12 colon -8.65%

Clc1ncccc1Nc1ccc2nnc(-c3ccncc3)n2n1
inactive: RPMI-8226 leukemia 98.9% | OVCAR-5 ovarian 104% | OVCAR-4 ovarian 91.3% | SK-OV-3 ovarian 104% | IGROV1 ovarian 82.3% | OVCAR-3 ovarian 102% | HS 578T breast 102% | NCI/ADR-RES ovarian 98.7% | T-47D breast 86.6% | BT-549 breast 108% | MDA-MB-435 melanoma 102% | SW-620 colon 103% | MCF7 breast 94.2% | HCT-116 colon 101% | HCC-2998 colon 95.7% | KM12 colon 101%

Cc1cc(Br)c(N)c(Br)c1
inactive: RPMI-8226 leukemia 99.5% | OVCAR-5 ovarian 100% | OVCAR-4 ovarian 94.9% | SK-OV-3 ovarian 83.3% | IGROV1 ovarian 110% | OVCAR-3 ovarian 108% | HS 578T breast 109% | NCI/ADR-RES ovarian 98% | T-47D breast 92.5% | BT-549 breast 94.9% | MDA-MB-435 melanoma 97.4% | SW-620 colon 101% | MCF7 breast 92.3% | HCT-116 colon 82.8% | HCC-2998 colon 90.6% | KM12 colon 104%

FC(F)(F)c1cccc(CNC2CCN(CCc3ccccc3)CC2)c1
inactive: OVCAR-8 ovarian 79.5% | OVCAR-5 ovarian 84.6% | SK-OV-3 ovarian 81.2% | IGROV1 ovarian 61.9% | OVCAR-3 ovarian 64.7% | HS 578T breast 88.1% | NCI/ADR-RES ovarian 65.2% | T-47D breast 86.7% | MDA-MB-435 melanoma 43.6% | SW-620 colon 63% | MCF7 breast 74.9% | HCT-116 colon 31.3% | HCC-2998 colon 19.5% | KM12 colon 70.2%
active: RPMI-8226 leukemia -10.3%

COc1cc2c(cc1OC)C(=O)C(CC1CCN(C(=O)Nc3ccc(C)cc3)CC1)C2 (stereo not drawn)
inactive: RPMI-8226 leukemia 111% | OVCAR-5 ovarian 86.9% | OVCAR-4 ovarian 89.8% | SK-OV-3 ovarian 98.5% | IGROV1 ovarian 96.1% | OVCAR-3 ovarian 100% | HS 578T breast 82.1% | NCI/ADR-RES ovarian 99.6% | T-47D breast 89.1% | BT-549 breast 96.6% | MDA-MB-435 melanoma 97.7% | SW-620 colon 94.6% | MCF7 breast 90.4% | HCT-116 colon 97.4% | HCC-2998 colon 116% | KM12 colon 94.3%

O=C(NC1CCN(Cc2ccccc2)CC1)c1cc2nc(-c3ccc(Cl)s3)cc(C(F)(F)F)n2n1
inactive: OVCAR-5 ovarian 93.2% | OVCAR-4 ovarian 66.4% | SK-OV-3 ovarian 92.6% | IGROV1 ovarian 118% | OVCAR-3 ovarian 89.9% | HS 578T breast 87.3% | NCI/ADR-RES ovarian 94.4% | T-47D breast 97.1% | BT-549 breast 66% | HCT-116 colon 28% | HCC-2998 colon 84.2%
active: RPMI-8226 leukemia -18.4% | MDA-MB-435 melanoma -82% | SW-620 colon -6.12% | MCF7 breast -68.2%

COC(=O)c1cc2c(n1Cc1ccccc1)-c1oncc1CCC2
inactive: RPMI-8226 leukemia 49.8% | OVCAR-8 ovarian 76.7% | OVCAR-5 ovarian 87.8% | SK-OV-3 ovarian 93.7% | OVCAR-3 ovarian 65.2% | HS 578T breast 78.2% | NCI/ADR-RES ovarian 40.3% | T-47D breast 74.9% | BT-549 breast 79.6% | SW-620 colon 34.7% | MCF7 breast 40.8% | HCT-116 colon 57.4% | HCC-2998 colon 76.2% | KM12 colon 63%
active: MDA-MB-435 melanoma -13%

COCCN(C(=O)Cc1cccs1)C(C(=O)NCc1ccc(OC)cc1)c1ccc(C(C)C)cc1 (stereo not drawn)
inactive: RPMI-8226 leukemia 93.2% | OVCAR-8 ovarian 80.9% | OVCAR-5 ovarian 106% | SK-OV-3 ovarian 87.5% | OVCAR-3 ovarian 51.5% | HS 578T breast 76.2% | NCI/ADR-RES ovarian 73.8% | T-47D breast 87% | BT-549 breast 93.9% | MDA-MB-435 melanoma 104% | SW-620 colon 85.3% | MCF7 breast 85.4% | HCT-116 colon 68.7% | HCC-2998 colon 81.4% | KM12 colon 84.2%

Cc1ccc2nc(NC(=O)CSC(=S)N3CCN(c4ccccc4)CC3)sc2c1
active: IGROV1 ovarian -4.12%
inactive: RPMI-8226 leukemia 79.3% | OVCAR-5 ovarian 95.6% | OVCAR-4 ovarian 92.7% | SK-OV-3 ovarian 111% | OVCAR-3 ovarian 104% | HS 578T breast 104% | NCI/ADR-RES ovarian 88.2% | T-47D breast 85.7% | BT-549 breast 102% | MDA-MB-435 melanoma 111% | SW-620 colon 109% | MCF7 breast 95% | HCT-116 colon 95% | KM12 colon 95.1%
